Measurements taken from PubChem BioAssay.
The source made the active and inactive calls.

Columns and labels:
[1] = E. coli DRC41 culture turbidity changes, primary screen, E. coli filamentation inducer project, strain DRC41, OD650, 48 h (AID 1152);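 further: E. coli MC1000 strain DRC41 lacking acrAB efflux pump and sulA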; settings: E. coli DRC41 (acrAB sulA), higher = more signal, called active from +8 up or from −8 down
[2] = small-molecule binders of probe aLefty1, primary screen, biochemical, small-molecule microarray, 635/667 nm fluorescence (AID 1153); settings: higher = more signal;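 further: score merges spot fluorescence with signal-to-noise ratio from the scanned slide images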
[3] = PSAC antagonists in infected red cells, primary screen, cell-based, P. falciparum Indochina, OD700, 1 h (AID 1154); settings: P. falciparum Indochina infected RBC osmotic lysis, higher = more signal, called active from +8 up or from −8 down
[4] = PSAC antagonists in infected red cells, primary screen, cell-based, P. falciparum Indochina, OD700, 2 h (AID 1155);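 further: lysis reports solute entry through the parasite surface anion channel PSAC; channel blockers reduce lysis of infected cells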; settings: P. falciparum Indochina infected erythrocytes, osmotic lysis OD700; higher = more signal, called active from +8 up or from −8 down
[5] = osmotic lysis modulators in infected erythrocytes, primary screen, PSAC antagonist project, cell-based, P. falciparum Indochina, OD700, 3 h (AID 1156); settings: higher = more signal, called active from +8 up or from −8 down
[6] = PSAC antagonists in infected red cells, primary screen, cell-based, P. falciparum Indochina, OD700, 18 h (AID 1157); settings: P. falciparum Indochina infected erythrocytes, osmotic lysis OD700, 18 h; higher = more signal, called active from +8 up or from −8 down
[7] = modulators of S6 phosphorylation in cells, primary screen, cell-based, A549, cytoblot, luminescence, serum-stimulated (AID 1158); settings: A549 phospho-S6 cytoblot, 5 h, higher = more signal;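 further: serum-stimulated A549 lung adenocarcinoma cells; signal is phosphorylated S6 detected by cytoblot immunostaining with HRP secondary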
[8] = target: NADPH oxidase 2 (Homo sapiens) (UniProt P04839); test: NOX2-dependent H2O2 signal modulators, primary screen, NOX inhibitor project, cell-based, HEK293-NOX2, PMA-stimulated, Amplex Red fluorescence (AID 1159); settings: 45 min, higher = more signal, called active from +8 up or from −8 down; further: test concentration not given here
Sequence of NADPH oxidase 2 (Homo sapiens) (P04839 whole entry, looked up): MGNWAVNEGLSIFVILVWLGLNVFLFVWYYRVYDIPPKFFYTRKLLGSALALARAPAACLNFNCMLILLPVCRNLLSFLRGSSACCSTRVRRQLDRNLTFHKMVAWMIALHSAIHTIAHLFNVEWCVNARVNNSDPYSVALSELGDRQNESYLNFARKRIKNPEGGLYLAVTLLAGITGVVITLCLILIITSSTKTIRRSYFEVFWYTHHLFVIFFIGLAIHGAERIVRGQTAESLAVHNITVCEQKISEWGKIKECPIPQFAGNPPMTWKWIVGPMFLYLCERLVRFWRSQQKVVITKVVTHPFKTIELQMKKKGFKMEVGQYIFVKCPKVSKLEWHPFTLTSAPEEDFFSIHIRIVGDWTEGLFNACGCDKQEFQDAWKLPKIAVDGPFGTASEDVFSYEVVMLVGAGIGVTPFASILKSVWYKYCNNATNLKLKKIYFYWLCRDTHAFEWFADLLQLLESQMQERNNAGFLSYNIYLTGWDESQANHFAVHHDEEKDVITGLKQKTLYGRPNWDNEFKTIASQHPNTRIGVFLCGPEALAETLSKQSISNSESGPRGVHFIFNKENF

[9] = target: NADPH oxidase 4 (Homo sapiens) (UniProt Q9NPH5); test: NOX4-dependent H2O2 signal modulators, primary screen, NOX inhibitor project, cell-based, HEK293-NOX4, tetracycline-induced, Amplex Red fluorescence (AID 1160); settings: 45 min, higher = more signal, called active from +8 up or from −8 down
Sequence of NADPH oxidase 4 (Homo sapiens) (Q9NPH5 whole entry, looked up): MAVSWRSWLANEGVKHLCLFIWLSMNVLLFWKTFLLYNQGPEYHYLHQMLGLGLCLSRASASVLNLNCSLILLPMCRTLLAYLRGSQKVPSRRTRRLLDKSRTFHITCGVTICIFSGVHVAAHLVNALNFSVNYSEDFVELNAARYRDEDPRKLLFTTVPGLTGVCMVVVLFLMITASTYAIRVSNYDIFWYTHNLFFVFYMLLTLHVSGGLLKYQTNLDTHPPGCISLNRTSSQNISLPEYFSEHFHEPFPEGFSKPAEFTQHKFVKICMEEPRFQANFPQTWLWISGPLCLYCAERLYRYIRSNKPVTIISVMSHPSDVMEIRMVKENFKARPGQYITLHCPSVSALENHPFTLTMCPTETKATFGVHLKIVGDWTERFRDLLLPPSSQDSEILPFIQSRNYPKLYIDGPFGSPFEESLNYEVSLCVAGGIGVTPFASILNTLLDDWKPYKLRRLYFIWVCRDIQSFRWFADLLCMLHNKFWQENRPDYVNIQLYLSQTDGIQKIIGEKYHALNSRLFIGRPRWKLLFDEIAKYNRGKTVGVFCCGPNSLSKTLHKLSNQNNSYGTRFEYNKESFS

[10] = target: NADPH oxidase 5 (Homo sapiens) (UniProt Q96PH1); test: NOX5-dependent H2O2 signal modulators, primary screen, NOX inhibitor project, cell-based, HEK293-NOX5, Amplex Red fluorescence (AID 1161); settings: HEK293-NOX5, ionomycin, 45 min, higher = more signal
Sequence of NADPH oxidase 5 (Homo sapiens) (Q96PH1 whole entry, looked up): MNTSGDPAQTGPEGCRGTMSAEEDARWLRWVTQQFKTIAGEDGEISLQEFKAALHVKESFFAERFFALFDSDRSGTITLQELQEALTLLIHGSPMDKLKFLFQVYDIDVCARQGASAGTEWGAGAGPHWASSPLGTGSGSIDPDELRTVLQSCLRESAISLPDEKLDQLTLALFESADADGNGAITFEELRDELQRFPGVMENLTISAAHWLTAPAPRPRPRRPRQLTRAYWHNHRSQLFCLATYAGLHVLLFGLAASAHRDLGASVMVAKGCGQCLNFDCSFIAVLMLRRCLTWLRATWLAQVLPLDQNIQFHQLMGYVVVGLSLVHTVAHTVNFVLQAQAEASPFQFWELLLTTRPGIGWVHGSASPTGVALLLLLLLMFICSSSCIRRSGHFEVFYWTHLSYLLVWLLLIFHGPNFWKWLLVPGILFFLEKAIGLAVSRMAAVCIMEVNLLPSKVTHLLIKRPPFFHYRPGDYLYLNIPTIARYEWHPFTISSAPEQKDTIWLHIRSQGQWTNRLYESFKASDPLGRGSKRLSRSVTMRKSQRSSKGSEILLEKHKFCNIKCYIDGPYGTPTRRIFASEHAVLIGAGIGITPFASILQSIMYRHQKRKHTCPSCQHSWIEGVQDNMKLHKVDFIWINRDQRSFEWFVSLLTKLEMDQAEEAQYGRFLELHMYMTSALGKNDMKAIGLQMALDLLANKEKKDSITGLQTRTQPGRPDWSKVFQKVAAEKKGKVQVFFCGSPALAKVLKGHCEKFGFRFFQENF

Structure (SMILES) | z-score [1] | composite z-score [2] | z-score [3] | z-score [4] | z-score [5] | z-score [6] | z-score [7] | z-score [8] | z-score [9] | z-score [10]
C=CCN1C(=O)[C@]2(O[C@H](CCO)[C@@H]([Si](C)(C)c3ccc(OC)cc3)[C@@H]2C)c2cc(NC(=O)[C@H](C)O)ccc21 | -0.589 (inactive) | 0.174 | 9.01 (active) | 2.65 (inactive) | -0.212 (inactive) | 1.43 (inactive) | 1.23 | 0.911 (inactive) | 1.26 (inactive) | 0.375
CCCCC=C[C@@H](NC(=O)c1ccc(C(=O)OC)cc1)c1ccccc1 | -1.63 (inactive) | 0.317 | 2.85 (inactive) | 0.589 (inactive) | 0.63 (inactive) | 0.569 (inactive) | 0.12 | -1.88 (inactive) | -3.48 (inactive) | 0.0463
O=C(CCN1CCOCC1)c1cccc(O)c1 | -0.202 (inactive) | 0.154 | 0.205 (inactive) | -1.48 (inactive) | -0.582 (inactive) | -1.68 (inactive) | 0.4 | -2.74 (inactive) | -0.206 (inactive) | 1.72
CC(C)OC(=O)CC(=O)CC(O)c1ccc(C#N)cc1 (stereo not given) | 0.567 (inactive) | 0.213 | 1.96 (inactive) | -0.344 (inactive) | -0.745 (inactive) | -1.79 (inactive) | 1.02 | 0.574 (inactive) | -0.518 (inactive) | -0.252
CCCCCCc1nc(CCCc2cc3c(c(CCCCCC)n2)[Si](C(C)C)(C(C)C)OC3)cc2c1[Si](C(C)C)(C(C)C)OC2 | -0.613 (inactive) | 0.13 | 0.611 (inactive) | -1.07 (inactive) | 0.695 (inactive) | -1.72 (inactive) | 0.62 | -3.69 (inactive) | -1.13 (inactive) | -3.41
CC(C)N1C(=O)c2ccccc2[C@@H](C(=O)NCCCN(C)C)[C@@H]1c1ccc(CO)cc1 | -0.534 (inactive) | 1.17 | 2.45 (inactive) | -0.0098 (inactive) | 2.5 (inactive) | 0.181 (inactive) | -0.0692 | 1.08 (inactive) | -0.858 (inactive) | -1.54
O=c1oc(-c2ccccc2)nc2cc(Br)ccc12 | 0.311 (inactive) | -0.0099 | 3.27 (inactive) | 0.635 (inactive) | -1.02 (inactive) | 0.845 (inactive) | -0.29 | 0.377 (inactive) | -0.138 (inactive) | -0.291
Cc1cc(C)c(C(O)C2C=CC3C(=O)N(c4ccccc4)C(=O)C3N2Nc2ccc(C#N)cc2)c(C)c1 (stereo not given) | -0.197 (inactive) | 0.938 | 7.4 (inactive) | 1.27 (inactive) | 0.742 (inactive) | 1.27 (inactive) | -0.649 | 0.0492 (inactive) | -2.68 (inactive) | -2.1
O=C1C[C@@](C(=O)NC2CC2)(c2ccc([N+](=O)[O-])cc2)[C@@H](c2ccc(CO)cc2)N1CC12CC3CC(CC(C3)C1)C2 | 0.904 (inactive) | 0.0861 | 2.28 (inactive) | -0.135 (inactive) | 0.678 (inactive) | -0.83 (inactive) | 0.392 | 0.987 (inactive) | -2.19 (inactive) | -2.35
CCOc1cc(C(O)C2C=CC3C(=O)N(c4ccccc4)C(=O)C3N2Nc2ccc([N+](=O)[O-])cc2)ccc1O (stereo not given) | -1.48 (inactive) | -0.0011 | 14.3 (active) | 1.52 (inactive) | 0.839 (inactive) | 0.557 (inactive) | -0.77 | -3.36 (inactive) | -4.89 (inactive) | -4.11
CN1C(=O)C2C(C1=O)C1C=C(CCCO)C2C(c2cccs2)N1C (stereo not given) | 0.325 (inactive) | -0.274 | 1.52 (inactive) | 0.326 (inactive) | 1.31 (inactive) | 0.181 (inactive) | -0.519 | 0.108 (inactive) | 0.378 (inactive) | 1.22
C=CC[C@@]1(C(=O)N2CCOCC2)N=C(c2ccc(OCCCO)cc2)O[C@@H]1c1ccccc1N=[N+]=[N-] | 0.483 (inactive) | 0.571 | 35.1 (active) | 28.1 (active) | 3.17 (inactive) | 7.41 (inactive) | 1.92 | -2.14 (inactive) | -0.164 (inactive) | -2.02
Cc1ccc(F)cc1S(=O)(=O)N[C@@H]1CCN(Cc2ccc(-c3ccccc3)cc2)C1 | -19.4 (active) | 0.121 | 13 (active) | 2.34 (inactive) | 0.349 (inactive) | 1.41 (inactive) | -0.275 | 0.335 (inactive) | -1.62 (inactive) | -1.57
CCCCC(O)C1C=CC2C(=O)N(C3CCCCC3)C(=O)C2N1Nc1ccc(OC)cc1 (stereo not given) | -0.436 (inactive) | 0.366 | 3 (inactive) | 1.24 (inactive) | 0.517 (inactive) | 0.684 (inactive) | -0.62 | -0.937 (inactive) | -2.06 (inactive) | -1.43
C=CC[C@]1(C(=O)N2CCOCC2)N=C(c2ccc(OCCCO)cc2)O[C@H]1c1ccccc1 | 0.104 (inactive) | 0.302 | 11.3 (active) | 1.09 (inactive) | 0.492 (inactive) | 0.471 (inactive) | -0.0044 | -1.59 (inactive) | 0.486 (inactive) | -0.921
COC(=O)c1ccc(C23CC2(C(NP(=O)(c2ccccc2)c2ccccc2)c2ccccc2)C3)cc1 (stereo not given) | -0.402 (inactive) | 1.08 | 7.74 (inactive) | 0.191 (inactive) | -0.279 (inactive) | -1.02 (inactive) | 1.36 | -0.489 (inactive) | -0.652 (inactive) | -4.37
C=CCC(OC(C)=O)[C@@H]1[C@@H](N(Cc2ccc(-c3cccc(C(F)(F)F)c3)o2)C(=O)c2ccc(C)cc2)c2cc(OCCCO)ccc2N1C(=O)c1ccc(-c2ccccc2)cc1 (stereo not given in full) | 1.35 (inactive) | -0.0464 | 1.93 (inactive) | 0.705 (inactive) | -0.0802 (inactive) | -0.0352 (inactive) | -0.047 | -3.28 (inactive) | 0.822 (inactive) | 2.25
O=C1O[C@@H](c2ccccc2)[C@@H](c2ccccc2)N2[C@@H](c3ccc(OCCO)cc3)[C@]3(C(=O)Nc4ccccc43)[C@@H](C(=O)Nc3nc4ccccc4s3)[C@H]12 | 0.515 (inactive) | 0.919 | 5.55 (inactive) | 2.55 (inactive) | 1.37 (inactive) | 2.01 (inactive) | 0.298 | 1.68 (inactive) | 1.24 (inactive) | 1.63
Cc1ccc(S[C@]2(C(=O)NC3CC3)CC(=O)N(Cc3ccccc3)[C@@H]2c2ccc(CO)cc2)cc1 | -0.485 (inactive) | 0.106 | 1.28 (inactive) | 0.216 (inactive) | -0.552 (inactive) | -0.331 (inactive) | 0.0262 | -0.106 (inactive) | 1.09 (inactive) | 0.997
Cc1ccc(S[C@]2(C(=O)NCC(C)C)CC(=O)N(Cc3ccccc3)[C@@H]2c2ccc(CO)cc2I)cc1 | -0.668 (inactive) | 0.0597 | 10.6 (active) | 1.16 (inactive) | 0.448 (inactive) | 0.598 (inactive) | -0.36 | 1.09 (inactive) | -2.23 (inactive) | 0.489
COCCOC(=O)N1C(=O)[C@@]2(c3cc(C#CCC(C(=O)OC)C(=O)OC)ccc31)[C@H](C(=O)N1CCCCCCC1)[C@H]1C(=O)O[C@H](c3ccccc3)[C@H](c3ccccc3)N1[C@@H]2c1ccc(OCCO)cc1 | 0.917 (inactive) | 2.5 | 17.1 (active) | 4.27 (inactive) | 0.791 (inactive) | 1.14 (inactive) | -0.0447 | 0.327 (inactive) | 0.43 (inactive) | 0.547
O=C1OCC=C[C@H]2OC34C=CCN(c5ccc(Cl)cc5)C(=O)[C@H]3N(CCCCCCO)C(=O)[C@@H]4[C@@H]12 (stereo not given in full) | 0.49 (inactive) | 0.135 | 1.73 (inactive) | 0.398 (inactive) | 0.497 (inactive) | 0.476 (inactive) | -0.243 | 1.42 (inactive) | -0.583 (inactive) | 1.96
COCCOC(=O)N1C(=O)[C@@]2(c3cc(C#CC4=CCCCC4)ccc31)[C@H](C(=O)NC[C@H](O)c1ccccc1)[C@H]1C(=O)O[C@H](c3ccccc3)[C@H](c3ccccc3)N1[C@@H]2c1ccc(O)cc1 | 1.8 (inactive) | 0.265 | 0.602 (inactive) | 0.793 (inactive) | 0.0873 (inactive) | 0.554 (inactive) | -0.176 | 1.2 (inactive) | 0.349 (inactive) | 1.22
N#Cc1ccc(NN2C(C(O)c3ccc([N+](=O)[O-])cc3)C=CC3C(=O)N(c4ccccc4)C(=O)C32)cc1 (stereo not given) | -2.18 (inactive) | 0.0927 | 11.9 (active) | 2.06 (inactive) | 0.362 (inactive) | 1.49 (inactive) | -0.946 | -1.45 (inactive) | -4.95 (inactive) | -3.56
O=C1OCCC=C[C@H]2OC34C=CCN(Cc5ccccc5)C(=O)[C@H]3N(CCCCCO)C(=O)[C@@H]4C12 (stereo not given in full) | 1.8 (inactive) | 0.282 | 1.77 (inactive) | 0.18 (inactive) | 2.12 (inactive) | 0.551 (inactive) | 0.469 | 1.39 (inactive) | 0.701 (inactive) | 1.38
C=C(C(=O)CC[C@H](OC(C)=O)c1ccc(OCCO)cc1)C(C)C | 2.32 (inactive) | 0.0004 | 1.73 (inactive) | -0.266 (inactive) | -1.84 (inactive) | -0.944 (inactive) | 0.823 | -3.44 (inactive) | -1.75 (inactive) | -3.36
